Measured values taken from publication PMC4336329 (PLoS ONE, 2015).
Out of some 310,000 compounds screened, about 14,000 (4.5%) showed an effect of 50% or more. The effect is printed as a negative number. The full list was thinned out, with strong results kept by preference.

Target: human ether-à-go-go-related gene (hERG) potassium channel (human, UniProt Q12809)
Assay: primary screen, population patch clamp on CHO cells stably expressing hERG; higher = less effect of the substance
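Further: peak tail current of the secondary pulse compared with the same well before compound.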

Sequence of human ether-à-go-go-related gene (hERG) potassium channel (Q12809 whole entry, looked up): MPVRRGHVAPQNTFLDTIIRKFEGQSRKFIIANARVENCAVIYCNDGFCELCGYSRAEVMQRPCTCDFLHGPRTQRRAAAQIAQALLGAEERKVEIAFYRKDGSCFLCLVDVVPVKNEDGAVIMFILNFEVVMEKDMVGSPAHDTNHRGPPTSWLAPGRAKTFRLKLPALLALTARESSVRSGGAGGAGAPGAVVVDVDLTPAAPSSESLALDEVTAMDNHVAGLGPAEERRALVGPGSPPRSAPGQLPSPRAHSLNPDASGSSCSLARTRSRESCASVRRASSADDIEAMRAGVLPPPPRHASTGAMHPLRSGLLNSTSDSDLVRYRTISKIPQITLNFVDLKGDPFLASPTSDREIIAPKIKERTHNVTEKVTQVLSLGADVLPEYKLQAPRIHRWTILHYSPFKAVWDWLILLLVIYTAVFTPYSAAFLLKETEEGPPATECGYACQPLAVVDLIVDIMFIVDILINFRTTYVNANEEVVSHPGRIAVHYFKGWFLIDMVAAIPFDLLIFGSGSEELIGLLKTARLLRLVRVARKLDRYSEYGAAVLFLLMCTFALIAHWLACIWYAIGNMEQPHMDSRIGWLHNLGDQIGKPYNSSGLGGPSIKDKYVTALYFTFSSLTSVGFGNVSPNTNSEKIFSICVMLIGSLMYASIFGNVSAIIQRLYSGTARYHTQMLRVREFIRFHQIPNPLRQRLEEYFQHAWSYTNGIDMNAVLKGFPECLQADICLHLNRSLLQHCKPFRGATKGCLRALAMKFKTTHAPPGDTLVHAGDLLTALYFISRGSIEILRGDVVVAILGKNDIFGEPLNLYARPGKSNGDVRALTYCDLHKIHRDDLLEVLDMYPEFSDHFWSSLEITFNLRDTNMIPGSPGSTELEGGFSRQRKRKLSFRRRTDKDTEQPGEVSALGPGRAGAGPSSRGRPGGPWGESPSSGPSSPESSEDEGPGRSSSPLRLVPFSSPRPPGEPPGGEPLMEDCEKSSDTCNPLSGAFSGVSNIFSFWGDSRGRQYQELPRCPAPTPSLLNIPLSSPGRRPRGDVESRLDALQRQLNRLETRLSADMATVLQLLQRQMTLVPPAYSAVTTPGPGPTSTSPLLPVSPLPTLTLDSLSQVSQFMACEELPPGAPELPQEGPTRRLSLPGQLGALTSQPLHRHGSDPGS

Structure (SMILES) | hERG current change (%, negative = inhibition) at 10uM
COc1ccc2nc(NC(=O)C(NS(=O)(=O)c3cccc4nsnc34)C(C)C)sc2c1 (stereo not shown) | 10.4%
C=CCCc1ccc(C#N)c(SCc2c(C(=O)OCC)c3cc(OC(C)=O)c(Br)cc3n2C)n1 | -1.18%
Cc1ccc(S(=O)(=O)N(C)c2ccc(OCC(=O)Nc3nc4ccccc4s3)cc2)cc1 | 17.8%
O=C(COC(=O)c1ncc(Cl)c(Cl)c1Cl)NC1CCCCCC1 | 19%
CC(=O)Nc1c(NCC(C)C)c2ccccc2oc1=O | 16.7%
Cc1ccc(C(=O)N2CCN(c3ncnc4c3cnn4-c3ccccc3)CC2)cc1 | -0.928%
CN(C)CCCn1c2c(c(SCC(=O)Nc3cccc4ccccc34)nc1=O)CCC2 | -38.4%
C/C(=N\Nc1nc(N2CCOCC2)nc(N2CCOCC2)n1)c1cccc([N+](=O)[O-])c1 | -4.76%
COC(=O)CCC(=O)OC1(C)C(=O)C2=CN(CCCOC(C)C)C(c3ccc(OC)cc3)=CC2=C(Br)C1=O (stereo not shown) | -22.7%
CCCCn1c(=O)[nH]c(=O)c2c1nc(CN(C)Cc1cccc(OC)c1OC)n2CCC.O=C(O)C(=O)O | 18.5%
CCn1cc(/C=C/c2cc[n+](C)cc2)c2ccccc21.[I-] | -56.1%
COc1cc(CNCc2ccccn2)ccc1OCC(=O)NC1CCCCC1.Cl | -14.5%
C=CCNC(=O)C(C)N1c2cccc3cccc(c23)S1(=O)=O (stereo not shown) | 9.53%
Cc1ccccc1OCCC(=O)OCC(=O)N1CCN(S(=O)(=O)c2ccc(Cl)cc2)CC1 | -13.1%
CCc1ccc(OCCOCCN2CCN(C)CC2)cc1.O=C(O)C(=O)O | 4.8%
CCOC(=O)C1CN(S(=O)(=O)c2ccc(C)cc2)c2cc(S(=O)(=O)CC)ccc2O1 (stereo not shown) | -41%
C/C(O)=C/c1nc2ccccc2[nH]c1=O | -5.26%
O=C(NCC(c1cccs1)N1CCOCC1)c1ccccc1NS(=O)(=O)c1ccc(Br)cc1 (stereo not shown) | -38.4%
CN(C)CCCN(C(=O)CCc1ccccc1)c1nc2ccc(Cl)cc2s1.Cl | -24.4%
Cc1ccc(C(=O)C2CCN(CC(=O)Nc3ccccc3C)CC2)cc1 | -68.9%
CN1CCN(S(=O)(=O)c2ccc(NC(=S)NC(=O)C(C)(C)C)cc2)CC1 | 1.03%
CCOC(=O)NC(=O)CSc1ccc2ccccc2n1 | 14%
O=C(N/N=C/c1ccccc1C(=O)O)c1ccncc1 | 18.3%

Structure (SMILES) | hERG current change (%, negative = inhibition) at 10uM
Cc1cc(C)cc(N2CC(c3nc4ccccc4n3C)CC2=O)c1 (stereo not shown) | -10.8%
O=C(Cc1ccc(-c2ccccc2)cc1)NCCN1CCOCC1 | 0.566%
COCCN1C(=O)N[C@@H](c2ccccc2)[C@@H](C(=O)OC)[C@H]1C | 2.28%
CNC(=O)NC(=O)COC(=O)c1n[nH]c2ccccc12 | 16.5%
CCN(CC1CCCN(CCc2cccc(F)c2)C1)C(=O)c1ccc(CSC)o1 (stereo not shown) | -74.5%
CCN(CC(=O)NCCc1ccc(Cl)cc1)Cc1nc2ccccc2c(=O)[nH]1 | -53.3%
CCOc1ccc(CNC(=S)NCc2ccc(OCC)cc2)cc1 | 15.2%
CN1C(=O)NC(c2ccccc2[N+](=O)[O-])C2=C1CCCC2=O (stereo not shown) | 10.1%
COc1ccc2c(c1)C(c1cccs1)=NNC(c1cccnc1)=N2 | 10.4%
Fc1cnc(N/N=C/c2ccc(-c3ccc(Br)cc3)o2)nc1N1CCOCC1 | -15.8%
COc1cc2ccccc2cc1C(=O)NNC(=O)c1ccccc1O | 7.31%
O=C(CN1CCN(c2ccc(O)cc2)CC1)Nc1ccc(-c2ccccc2)cc1 | -5.1%
CCc1ccc2[nH]c(=O)c(CN(CCN(CC)CC)C(=O)NC3CCCCC3)cc2c1 | -66.6%
Cc1c(C=O)c2ccccc2n1Cc1ccc(F)cc1 | -43.1%
OCC1(CCOc2ccccc2)CCN(CCCn2cccn2)CC1 | -73.1%
ClCc1nc2ccccc2n1Cc1ccccc1 | 10.6%
CN(C)C(=O)Cn1cnc2c(cnn2-c2ccc(F)cc2)c1=O | -2.06%
Cc1ccc(Cl)cc1NC(=S)N(CCCN1CCOCC1)Cc1ccccn1 | -34.3%
Cc1cc(Cn2nc(-c3ccccc3)cc2C(=O)NCc2cccc(C(F)(F)F)c2)on1 | 10.8%
CC(NC(=O)c1cccs1)C(=O)NC1=NCCS1 (stereo not shown) | 1.3%
O=C(Nc1nc2ccccc2[nH]1)c1ccc(Cl)c(S(=O)(=O)N2CCCC2)c1 | -9.28%
O=C(O)c1cccc(N2C(=O)c3ccc(Oc4ccc(Cl)cc4)cc3C2=O)c1 | 12.8%
CCOc1ccc(CCNC(=O)CCC(=O)N2CCOc3ccccc32)cc1OCC | -7.82%

Structure (SMILES) | hERG current change (%, negative = inhibition) at 10uM
Cc1cc(N2CCN(c3ccccn3)CC2)n2cc(-c3ccccc3)nc2n1 | -72.3%
CCOCC(=O)N1CCN(c2cccc(Cl)c2)CC1 | 8.4%
CCCCCCCCn1c(=O)c(C(=O)OC)c(N)c2ccccc21 | 3.02%
O=[N+]([O-])c1ccc(Oc2ccc(-c3cnc4ccccc4n3)cc2[N+](=O)[O-])cc1 | 6.13%
CCOc1cc(CN2CCCC(N3CCc4ccccc4C3)C2)ccc1O (stereo not shown) | -21.4%
CC(=O)N1CCC2(CC1)CC(=O)c1cc(OCC(=O)NCc3ccc(C)cc3)ccc1O2 | -21.3%
O=C(O)CCCC(=O)N1N=C(c2ccco2)CC1c1ccco1 (stereo not shown) | 9.6%
COc1ccccc1N1CCN(CCC(=O)Nc2cccc(Cl)c2)CC1.Cl | -62.8%
COc1ccccc1NC(=O)CSc1nc2ccccc2c(=O)n1C | 12.1%
COc1ccccc1C(=O)NNC(=O)c1ccccc1Br | 23%
CC(=O)N(CCC(c1ccccc1)c1ccco1)Cc1cccs1 (stereo not shown) | -52.9%
O=C(CNC(=O)c1ccco1)OC(C(=O)c1ccccc1)c1ccccc1 (stereo not shown) | 0.438%
CC(=O)NS(=O)(=O)c1ccccc1 | 9.31%
Cc1ccc(NC(=O)c2cnn(-c3ccccc3)c2NC(=O)c2ccco2)cc1 | 2.02%
CCOc1ccc(NC(=O)CN2CCN(S(=O)(=O)c3ccc(Cl)cc3)CC2)cc1 | -9.26%
COc1ccc(CN(CCCN2CCOCC2)C(=O)Nc2cccc(Cl)c2)cc1OC | -39.3%
CCC(C)[C@H](NC(=O)[C@@H]1Cc2ccccc2CN1)C(=O)NCc1ccc(OC)cc1 (stereo partly shown) | -32.7%
O=C(CCl)NN1C(=O)NC(c2ccccc2)(c2ccccc2)C1=O | 11.2%
O=c1ccnc(NCCc2ccccc2)[nH]1 | 12.7%
CC(C)(C)N1CC(c2nc3ccccc3n2Cc2ccccc2)CC1=O (stereo not shown) | -47.2%
CCN1CCN(CCn2c(=S)[nH]c3ccccc3c2=O)CC1 | -10.5%
O=C(C1Cc2ccccc2CN1S(=O)(=O)c1ccc(F)cc1)N1CCCCC1 (stereo not shown) | -13.2%
CC1CN(Cc2ccccc2)c2nc3c(c(=O)n(CC(N)=O)c(=O)n3C)n2C1 (stereo not shown) | 14.5%

Structure (SMILES) | hERG current change (%, negative = inhibition) at 10uM
CC(=O)Nc1ccc2c(COC(=O)CC3Sc4ccccc4NC3=O)cc(=O)oc2c1 (stereo not shown) | -9.75%
CCOc1cc(CNC2CCCC2)cc(Cl)c1OCc1ccccc1.Cl | -10.3%
CCOc1cc2c(cc1OCC)-n1cccc1C(c1ccc(C)cc1C)NC2.Cl (stereo not shown) | -0.599%
COc1ccc(C)cc1NC(=O)C1CCCCC1C(=O)O (stereo not shown) | 14.7%
CCOC(=O)c1sc(NC(=O)c2ccncc2)c(C#N)c1C | 22.8%
CCN(CC)CCCNC(=O)c1csc(Nc2cccc3ccccc23)n1 | -71.6%
COC(=O)c1ccc(C(=O)OC)c(NC(=O)C(C)(C)C)c1 | 20.7%
CCC12CCCN3CCc4c(n(c5ccccc45)C(O)(C(=O)OC)C1)C32 (stereo not shown) | -28.9%
COc1cc(NC(=O)CCN2CCN(c3ccccc3F)CC2)cc(OC)c1 | -56.6%
Cc1cc(C(=O)N2CCN(c3ccccc3)CC2)no1 | -0.965%
c1ccc(CSc2ccc3nnc(-c4ccccn4)n3n2)cc1 | -69.5%
COc1ccc(-c2cc(-c3ccc(F)cc3)nc(N3CCN(C)CC3)n2)cc1 | -3.88%
O=[N+]([O-])c1ccc(N/N=C/c2cccc(O)c2O)c(S(=O)(=O)N2CCOCC2)c1 | -5.8%
Cc1ccc(C)c(-c2cc(C(=O)NN3CCOCC3)c3ccccc3n2)c1 | -17.1%
Cc1cccc(NC(=O)CSc2nc(=O)n(CCCN3CCOCC3)c3c2CCCC3)c1 | -42.4%
Cn1c(N)c(C(=O)CCl)c(=O)n(Cc2ccccc2)c1=O | 2.2%
O=C(c1ccc([N+](=O)[O-])cc1)N1CCN(c2ncc(Br)cn2)CC1 | -32%
CCCCCn1c(N(C)Cc2ccccc2)nc2c1c(=O)[nH]c(=O)n2C | -17.1%
Cc1cccc(Cn2nc(C(C)(C)C)cc2C(=O)Nc2ccc(F)cc2)c1 | 14.8%
CCc1nnc(NC(=O)C2CCCN2S(=O)(=O)c2ccccc2)s1 (stereo not shown) | 14.8%
O=C(NCc1ccccc1)N1CCC(n2cnc3cc(F)ccc32)CC1 | -64.3%
COc1ccccc1Oc1ccc(S(=O)(=O)N2CCN(C)CC2)cc1 | -1.98%
O=C1C2CCCCC2C(=O)N1c1ccc(NC2CCN(Cc3ccccc3)CC2)c([N+](=O)[O-])c1 (stereo not shown) | -42.1%

Structure (SMILES) | hERG current change (%, negative = inhibition) at 10uM
Cc1ccc(NC(=S)N(CCCN2CCC(C)CC2)Cc2ccco2)cc1 | -72%
Cc1nc2ccc(C(=O)N(C)CC3CCCN(CCc4ccc(Cl)cc4)C3)cc2[nH]1 (stereo not shown) | -61.2%
O=C(NCCCN1CCCCCC1)c1ccc2c(Cl)c3c(nc2c1)CCCC3 | -53%
CCc1cccc(C)c1NC(=S)NCc1ccccc1 | 0.76%
CCOC(=O)C1=c2s/c(=C\c3cccnc3)c(=O)n2C(N)=C(C(=O)OC)C1c1cccnc1 (stereo not shown) | 14.7%
CN1CCN(C2Cc3cc(Cl)ccc3Sc3cc(F)ccc32)CC1.CS(=O)(=O)O (stereo not shown) | -38.2%
Cc1cc(=O)oc2c1ccc1ccccc12 | 18.7%
CCOc1ccc(-c2cc(C(=O)N/N=C/c3ccc(O)cc3)c3ccccc3n2)cc1 | 4.93%
CCc1ccc(NC(=O)C/C(C)=N/NC(=O)COc2ccccc2C)cc1 | -53.2%
Cl.c1ccc2c(NCC3CCCO3)nc(N3CCCCC3)nc2c1 (stereo not shown) | -72.9%
Cc1ccc(-n2ncc3c2CCCC3NC(=O)CCc2cnn(C)c2)cc1C (stereo not shown) | 7.27%
CCN(CC)CCCn1c(=S)[nH]c2cc(Cl)ccc2c1=O | -68.7%
O=C(Nc1ccc2c(c1)CCC2)c1ccccc1 | 9.66%
Cc1ccc(C(=O)N2CCN(c3ccc([N+](=O)[O-])cc3-n3cccc3)CC2)cc1 | -56.4%
CCCC1=Nc2cc(C(=O)NCc3ccco3)ccc2Sc2ccccc21 | 1.84%
CC1CCc2ccc(F)cc2N1S(=O)(=O)c1cccs1 (stereo not shown) | 2.36%
COc1ccccc1NC(=O)c1cc2c(=O)n(C)c3ccccc3c2n1C | 1.19%
Cc1sc2ncnc(N3CCC(C(=O)Nc4ccc(Cl)c(Cl)c4)CC3)c2c1C | -7.26%
O=C(/C=C/c1ccc(S(=O)(=O)N2CCOCC2)cc1)NCc1ccccc1 | -4.31%
Cl.NS(=O)(=O)c1ccc(CCNCc2cc(Br)ccc2OCc2ccccc2)cc1 | -71.8%
